# Measurements published in ChEMBL document CHEMBL4513135, “CO-ADD screening of IQOG CSIS (Spain) compounds”.
# Entries with a potency or affinity are not part of this list.
# Legend:
# Staphylococcus aureus = conditions: Concentration 32 ug.mL-1; ASSAY_TEST Inhibition of Bacterial Growth; detection method Absorption (OD600); MEDIA CAMHB; plate type 384well; NBS; CORNING #3640; time 18 hr
# Escherichia coli = conditions: Concentration 32 ug.mL-1; ASSAY_TEST Inhibition of Bacterial Growth; detection method Absorption (OD600); MEDIA CAMHB; plate type 384well; NBS; CORNING #3640; time 18 hr
SMILES,Inhibition (Staphylococcus aureus) [%],Inhibition (Escherichia coli) [%]
CN(N=O)C(=O)NC1(C(=O)O)CC1c1ccccc1 (stereo not drawn),15,11.14
CNCc1cc2ccccc2n1C.Cl,7.33,3.85
c1ccc(CNc2ncnc3c2cnn3-c2ccccc2)cc1,7.54,6.64
N#CC1(Br)C(=NBr)Oc2ccc3ccccc3c2C1c1ccc([N+](=O)[O-])cc1 (stereo not drawn),17.16,-19.01
COc1ccc(C2c3c(ccc4ccccc34)OC(=NBr)C2(Br)C#N)cc1OC (stereo not drawn),13.88,-20.35
O=c1oc2cc(O)ccc2cc1-c1ccccc1,10.2,2.31
Cc1ccc(CNNC(=O)c2cc3ccccc3n2C)cc1,-9.87,-8.9
O=C(N/N=C/c1ccc([N+](=O)[O-])cc1)c1cc2ccccc2[nH]1,11.24,10.51
N#Cc1cc2c(N)c3c(nc2nc1N1CCCCC1)CCCC3,29.29,3.13
Cl.ClCCCC1CCNCC1,28.57,19.24
CCOC(=O)c1cc2c(N)c3c(nc2nc1C)CCCC3,8.67,-8.78
N#Cc1cc(C#N)c(NCCCC2CCN(Cc3ccccc3)CC2)nc1N,49.11,-3.28
Nc1n[nH]c2c1C(c1ccccc1)CC(=O)N2 (stereo not drawn),40.09,-4.9
CCOC(=O)C1=C(C)OC(N)=C(C#N)C1c1ccccc1OC (stereo not drawn),23.12,-9.51
CNCc1cc2cc(OCc3ccccc3)ccc2n1C.Cl,43.08,3.38
C#CCNc1[nH]c2ccc(O)cc2c1C#N,30.3,-3.92
CC(=O)Nc1n[nH]c2nc(N)c(C#N)c(-c3ccccc3)c12,38.27,1.16
C/C(Cc1ccccc1)=N/NC(=O)c1c[nH]c2ccc(O)cc12,7.12,8.13
CCOC(=O)C1=C(C)OC(N)=C(C#N)C1c1ccc([N+](=O)[O-])cc1 (stereo not drawn),16.31,-9.87
Cc1ccc(C(O)SNNc2ncnc3c2cnn3-c2ccccc2)cc1 (stereo not drawn),13.51,11.76

SMILES,Inhibition (Staphylococcus aureus) [%],Inhibition (Escherichia coli) [%]
c1ccc(-c2nc3c4cnn(-c5ccccc5)c4ncn3n2)cc1,14.04,8.07
C#CCN(C)Cc1cc2cc(OCCCC3CCN(C(=O)OC(C)(C)C)CC3)ccc2n1C,10.44,14.28
Cn1ccnc1C1C2=C(CC(C)(C)CC2=O)Oc2nc3c(c(N)c21)CCC3 (stereo not drawn),12,-19.85
NNC(=O)CCc1c[nH]c2ccccc12,1.93,6.66
Cc1ccc(C=C2N=C(c3ccccc3)OC2=O)cc1,7.55,3.61
COc1nc(Cl)c(C#N)c(-c2ccccc2)c1C#N,35.41,-14.05
Cc1cc(Br)cc(C)c1NC=C(C#N)C#N,7.73,12.6
COc1ccccc1[C@H]1c2c(ccc3ccccc23)O/C(=N\Br)[C@@]1(Br)C#N,33.19,14.2
COC(=O)C(C#N)=Cc1ccccc1,23.27,9.25
Cn1cc(/C=C2\NC(=S)NC2=O)c2ccccc21,2.93,3.35
O=C(N[C@H]1CC[C@@H](Br)[C@@H](Br)C1)C(F)(F)F,24.31,-25.88
COc1cccc(C2c3c(nc4c(c3N)CCCC4)Oc3ccc4ccccc4c32)c1 (stereo not drawn),4.84,-1.02
Nc1c2c(nc3c1CC(c1c(Cl)cccc1Cl)C(=O)N3)CCCC2 (stereo not drawn),22.21,31.42
COc1cc(C2c3c(nc4c(c3N)CCCC4)Oc3ccc4ccccc4c32)cc(OC)c1OC (stereo not drawn),14.84,14.05
CC(=O)Oc1ccc(C=C2N=C(C)OC2=O)cc1,8.81,9.02
CC(C)(C)OC(=O)Nc1ncccc1Br,38.27,-5.45
COc1ccc(-c2cc(-c3cc4ccc(F)cc4nc3Cl)cc(=O)[nH]2)cc1,24.97,-19.12
N#Cc1cccnc1Cl,22.89,-20.17
Nc1nc(N)c(C=O)c(-c2ccccc2)c1C=O,3.38,16.24
